TLR4 MyD88 comp – inhibitors of human TLR4-MyD88 binding | 0.18% of 200,000 active | inhibition, % at 8.4 µM | AID 861 | HeLa CL3-4 TLR4/MyD88 BLA complementation, FRET ratio; in the data active means inhibition above about 25%;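 further: 0% = vehicle and 100% = reference inhibitor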
CRFR2-BP antag – blocks CRF-induced signaling of the CRF-BP/CRF-R2 complex | HEK293 CRF-R2/CRF-BP, CRF-induced calcium fluorescence | inhibition, % at 11.8 µM | 0.59% of 350,000 active;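 active means inhibition of the ligand-induced calcium signal above about 50% at the single tested concentration, limit read from the data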
HTR2A ag – agonists of mouse serotonin 5-HT2A receptor (HTR2A); P35363; 0.66% of 360,000 active; activation, % at 7.6 µM; CHO-K1 mHTR2A beta-arrestin complementation, luminescence; percent of 30 µM serotonin response;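 active means activation above a run cutoff, the mean activation of all tested compounds plus 3 SD, cut at about 14% in these data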;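 further: 0% = plate median of compound wells and 100% = 30 µM serotonin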
NOD2-RIPK2 inh – inhibitors of human NOD2-RIPK2 interaction | 0.38% of 360,000 active | inhibition, % at 4.98 µM | CHO BLA complementation NOD2-RIPK2, CCF4 ratio | O43353; in the data active means inhibition above about 21%;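 further: 0% = vehicle only and 100% = reference blocker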
TLR9-MyD88 inh – TLR9-MyD88 interaction inhibition | Q9NR96+Q99836 | CHO BLA complementation TLR9-MyD88, CCF4 FRET ratio | inhibition, % at 4.98 µM | 0.21% of 340,000 active | AID 504734;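 active means inhibition above the mean over all tested compounds plus 3 SD, cut at about 21% in these data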;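 further: 0% = DMSO only wells and 100% = clavulanate BLA inhibitor control wells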
ABHD5 PLIN5 PPI – ABHD5-PLIN5 protein interaction inhibition. Q00G26+Q8WTS1. Split G. princeps luciferase complementation, luminescence, 4 h. inhibition, % at 4 µM. 0.78% of 360,000 active;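 active means inhibition above the mean inhibition across every tested compound plus 3 SD, cut at about 22% in these data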;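 further: 0% = DMSO only wells and the 100% control is not disclosed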
TLR9-MyD88 conf – confirmation of human TLR9-MyD88 binding inhibitors | AID 540250 | CHO TLR9/MyD88 BLA complementation, CCF4 FRET ratio | shares compounds with TLR9-MyD88 inh | 51% of 680 active | inhibition, % at 4.98 µM;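 active means mean inhibition across three repeats above about 21% taken from the earlier screen, limit read from the data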;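 further: blue over green emission ratio reports constitutive TLR9 MyD88 association via BLA complementation; 0% = DMSO vehicle wells and 100% = clavulanate BLA inhibitor wells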
Target sequence (Q9NR96 whole entry, looked up): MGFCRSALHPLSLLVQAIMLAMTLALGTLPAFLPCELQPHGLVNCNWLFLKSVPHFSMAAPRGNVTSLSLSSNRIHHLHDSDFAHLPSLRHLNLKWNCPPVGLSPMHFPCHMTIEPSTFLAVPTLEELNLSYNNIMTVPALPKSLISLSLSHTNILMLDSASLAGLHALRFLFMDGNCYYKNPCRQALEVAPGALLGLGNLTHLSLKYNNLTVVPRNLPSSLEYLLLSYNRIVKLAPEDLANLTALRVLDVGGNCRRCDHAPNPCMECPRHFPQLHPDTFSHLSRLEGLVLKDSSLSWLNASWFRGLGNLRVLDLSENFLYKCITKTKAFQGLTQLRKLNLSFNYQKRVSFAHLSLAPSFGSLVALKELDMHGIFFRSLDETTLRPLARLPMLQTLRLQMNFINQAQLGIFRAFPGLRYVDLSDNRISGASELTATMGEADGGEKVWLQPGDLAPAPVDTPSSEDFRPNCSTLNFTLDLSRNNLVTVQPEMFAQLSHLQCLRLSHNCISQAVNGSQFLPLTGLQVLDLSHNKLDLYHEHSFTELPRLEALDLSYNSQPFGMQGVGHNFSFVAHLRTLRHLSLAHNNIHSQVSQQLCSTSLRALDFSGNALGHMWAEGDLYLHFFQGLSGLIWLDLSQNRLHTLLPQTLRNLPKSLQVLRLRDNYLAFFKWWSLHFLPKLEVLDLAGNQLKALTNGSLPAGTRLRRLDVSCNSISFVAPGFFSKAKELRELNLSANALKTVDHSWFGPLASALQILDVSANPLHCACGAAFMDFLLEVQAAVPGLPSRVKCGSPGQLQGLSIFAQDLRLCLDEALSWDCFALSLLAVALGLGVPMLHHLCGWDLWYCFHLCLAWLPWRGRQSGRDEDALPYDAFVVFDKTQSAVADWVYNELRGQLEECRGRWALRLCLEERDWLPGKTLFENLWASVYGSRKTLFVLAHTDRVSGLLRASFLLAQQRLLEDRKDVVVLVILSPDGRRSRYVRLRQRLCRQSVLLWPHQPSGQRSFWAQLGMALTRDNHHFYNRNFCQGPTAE
BLA counter-1 – counter-screen for TLR9-MyD88 inhibitors: non-selective beta-lactamase inhibitors; shares compounds with TLR9-MyD88 inh; CHO-BLA cells, CCF4 FRET ratio, BLA reporter; inhibition, % at 4.98 µM; 7% of 680 active; AID 540251;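 active means mean inhibition above a 50% cutoff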;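 further: counterscreen of TLR9-MyD88 hits on CMV-driven BLA in CHO-K1 cells; 0% = DMSO alone and 100% = clavulanate blocking BLA; higher means less blue over green ratio so more BLA blockade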
TLR9 CHO cytotox – CHO cell toxicity counter-screen for TLR9-MyD88 inhibitors | shares compounds with TLR9-MyD88 inh | TLR9-MyD88 CHO cells cytotoxicity, luminescence | inhibition, % at 4.98 µM | 39% of 680 active | AID 588336; in the data active means inhibition above about 11%
ABHD5-PLIN5 conf – confirmation of human ABHD5-PLIN5 interaction inhibitors; shares compounds with ABHD5 PLIN5 PPI; biochemical ABHD5-PLIN5 interaction, luminescence; inhibition, % at 4 µM; 67% of 2,200 active; in the data active means inhibition above about 23%;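 further: 0% = DMSO vehicle wells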
HNF4 counter – HNF4 split-luciferase signal hit, counter-screen | AID 651674 | 77% of 2,200 active | HNF4 dimerization, luminescence, biochemical | shares compounds with ABHD5 PLIN5 PPI | inhibition, % at 4 µM;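 active means mean inhibition across replicate wells exceeding the computed hit threshold, cut at about 13% in these data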;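 further: light from luciferase halves that rejoin when HNF4 fusion proteins dimerize; 0% = DMSO only wells and the 100% control is not given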
NOD2 RIPK2 conf – confirmation of human NOD2-RIPK2 interaction inhibitors. CHO cells, NOD2-RIPK2 BLA complementation, CCF4 FRET. shares compounds with NOD2-RIPK2 inh. 70% of 1,200 active. AID 624370. inhibition, % at 4.98 µM;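 active means mean inhibition across replicates above a set limit taken from the earlier primary screen, cut at about 21% in these data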;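 further: 0% = DMSO-only wells and the high end = clavulanate BLA-blocked wells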
BLA counter-2 – NOD2-RIPK2 counterscreen BLA reporter activity; shares compounds with NOD2-RIPK2 inh; CHO BLA reporter, CCF4 FRET ratio; inhibition, % at 4.98 µM; 57% of 1,200 active; AID 624371;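 active means mean inhibition above the low-control mean inhibition plus three low-control SD, cut at about 11% in these data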;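 further: 0% = DMSO only wells and 100% = clavulanate high control wells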
An asterisk follows results filed as active; · = not tested or not shown. In the library only some 2.4% were active in any assay of this set; here they are far more common.

SMILES	TLR4 MyD88 comp	CRFR2-BP antag	HTR2A ag	NOD2-RIPK2 inh	TLR9-MyD88 inh	ABHD5 PLIN5 PPI	TLR9-MyD88 conf	BLA counter-1	TLR9 CHO cytotox	ABHD5-PLIN5 conf	HNF4 counter	others
COc1ccc(C(=O)C[C@@H]2OC3CCCCC3N2S(=O)(=O)c2ccc(C)cc2)cc1OC (stereo partly drawn)	·	·	-4	-20	·	-8	·	·	·	·	·
Cc1ccsc1/C=C1\Oc2cc(O)ccc2C1=O	·	-32	-5	50*	25*	4	16	21	1	·	·	NOD2 RIPK2 conf=40*;BLA counter-2=52*
Cc1ccc(CN2CCN(c3ccccc3)CC2)o1	·	14	-1	-3	4	2	·	·	·	·	·
O=C(NCc1ccccc1Br)c1cccc2c1C(=O)c1ccc(N3CCC(Cc4ccccc4)CC3)cc1S2(=O)=O	·	-34	3	8	15	-7	·	·	·	·	·
O=C(NCC[C@@H]1CC[C@@H](NC(=O)c2cnccn2)[C@@H](CO)O1)c1ccc2c(c1)OCO2	·	·	-5	0	·	-5	·	·	·	·	·
N#C/C(=C\c1ccc(Sc2ccc(Cl)cc2)o1)c1nc2ccccc2[nH]1	21	-30	1	34*	34*	-9	19	24	2	·	·	NOD2 RIPK2 conf=39*;BLA counter-2=43*
CCN(CC)c1ccc(C(=C2C=CC(=[N+](CC)CC)C=C2)c2ccccc2)cc1	·	-9	-4	41*	53*	98*	83*	18	101*	102*	109*	NOD2 RIPK2 conf=32*;BLA counter-2=22*
CCOC(=O)c1c(C)[nH]c(C)c1C(=O)COC(=O)/C=C/c1ccc(OC(F)F)cc1	-8	14	-7	-2	2	0	·	·	·	·	·
CC(=O)C[C@@H]1SC[C@H](c2ccccc2)N1S(=O)(=O)c1ccc(C)cc1	·	·	-6	-2	·	7	·	·	·	·	·
Nc1nnnn1/N=C/C=C/c1ccccc1	8	11	2	-13	-4	3	·	·	·	·	·
O=C1N/C(=N\S(=O)(=O)c2ccccc2)S/C1=C\c1cc([N+](=O)[O-])ccc1O	·	-106	-1	11	25*	-1	9	13	0	·	·
C/C(=N/Nc1ccc([N+](=O)[O-])cc1)c1c[nH]c2ccccc12	·	-58	-1	7	37*	2	24*	19	3	·	·
Nc1ccc(C#Cc2ccc3c(=O)c4ccccc4oc3c2)cc1	·	1	-6	67*	74*	17	64*	70*	4	·	·	NOD2 RIPK2 conf=78*;BLA counter-2=84*
CC(=NNc1nc2ccccc2o1)c1cc2ccccc2cn1	·	-48	-8	43*	60*	4	67*	66*	74*	·	·	NOD2 RIPK2 conf=90*;BLA counter-2=91*
O=C1C=CC(=O)N1c1ccccc1N1C(=O)C=CC1=O	·	97*	7	-4	46*	30*	66*	38	99*	64*	109*
Cc1ncc(/C=C2\C(=O)Nc3ccccc32)[nH]1	·	-17	·	·	·	·	·	·	·	·	·
CO[C@H]1CN(C)C(=O)c2cc(NC(=O)C3CCCC3)ccc2OC[C@@H](C)NC[C@H]1C	·	·	6	7	·	3	·	·	·	·	·
